Assay results as given in the supplement of paper PMC11732987, “Enantioselective OTUD7B fragment discovery through chemoproteomics screening and high-throughput optimisation” (Communications Chemistry, 2025).

How the values were obtained:
Assay in all cases: log2 ratio of Biotin-Ahx-Ub-VS probe labelling (fragment/DMSO); higher = less target engagement (more negative = stronger competition), active = hit call of the paper (q ≤ 0.05, log2 ratio ≤ -1)
Conditions in all cases: compound concentration: 200 uM; treatment time: 3 h
USP19 = target: T1, USP19 (UniProt O94966)
T1 sequence (whole entry): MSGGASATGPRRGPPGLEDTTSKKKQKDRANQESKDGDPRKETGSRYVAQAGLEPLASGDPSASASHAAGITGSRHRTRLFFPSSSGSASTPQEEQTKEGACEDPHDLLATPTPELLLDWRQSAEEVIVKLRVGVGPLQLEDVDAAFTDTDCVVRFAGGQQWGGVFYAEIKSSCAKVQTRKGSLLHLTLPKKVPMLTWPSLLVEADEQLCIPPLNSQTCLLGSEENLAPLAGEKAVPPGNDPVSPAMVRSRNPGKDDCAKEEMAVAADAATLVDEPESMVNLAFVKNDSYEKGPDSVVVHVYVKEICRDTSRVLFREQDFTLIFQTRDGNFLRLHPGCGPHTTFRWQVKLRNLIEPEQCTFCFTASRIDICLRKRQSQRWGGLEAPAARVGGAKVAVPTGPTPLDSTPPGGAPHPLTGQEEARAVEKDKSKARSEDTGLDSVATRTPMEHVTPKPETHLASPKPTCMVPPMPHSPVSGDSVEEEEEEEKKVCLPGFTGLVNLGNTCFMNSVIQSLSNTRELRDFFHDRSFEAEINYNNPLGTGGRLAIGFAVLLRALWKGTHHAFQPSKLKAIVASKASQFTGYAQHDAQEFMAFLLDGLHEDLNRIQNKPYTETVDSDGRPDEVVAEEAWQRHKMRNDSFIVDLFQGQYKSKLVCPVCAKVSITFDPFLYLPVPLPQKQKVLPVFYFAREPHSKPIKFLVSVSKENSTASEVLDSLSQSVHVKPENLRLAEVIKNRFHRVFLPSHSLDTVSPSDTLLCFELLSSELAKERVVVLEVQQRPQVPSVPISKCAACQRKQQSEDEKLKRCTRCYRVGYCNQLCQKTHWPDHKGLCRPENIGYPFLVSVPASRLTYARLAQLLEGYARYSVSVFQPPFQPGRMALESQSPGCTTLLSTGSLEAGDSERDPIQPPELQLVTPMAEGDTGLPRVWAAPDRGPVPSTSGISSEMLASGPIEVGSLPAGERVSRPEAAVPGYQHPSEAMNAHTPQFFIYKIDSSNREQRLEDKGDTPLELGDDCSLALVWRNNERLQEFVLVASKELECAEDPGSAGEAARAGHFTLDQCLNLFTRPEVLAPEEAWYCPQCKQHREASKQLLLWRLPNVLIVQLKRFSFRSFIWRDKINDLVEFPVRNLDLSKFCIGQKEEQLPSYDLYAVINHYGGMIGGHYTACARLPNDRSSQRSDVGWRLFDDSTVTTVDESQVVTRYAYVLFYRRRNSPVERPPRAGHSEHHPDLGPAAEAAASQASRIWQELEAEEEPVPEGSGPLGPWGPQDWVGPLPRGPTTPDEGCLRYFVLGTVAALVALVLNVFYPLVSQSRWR
Outline: (§1)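 Using Biotin-Ahx-Ub-VS at 0.5 µM final for 1 h, DUBs were labelled in HEK293T lysate (495 µg per sample) that had first been treated in triplicate with fragment at 200 µM or vehicle for 3 h. NeutrAvidin enrichment, LysC and trypsin digestion and diaPASEF LC-MS/MS followed. Spectronaut label-free quantities were global-median-normalised. Values are average log2 fragment/vehicle ratios by unpaired t-test, using proteins with ≥2 unique peptides.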

USP24 = USP24 (UniProt Q9UPU5)
Outline: as §1

USP25 = target: T2, USP25 (UniProt Q9UHP3)
T2 sequence (whole entry): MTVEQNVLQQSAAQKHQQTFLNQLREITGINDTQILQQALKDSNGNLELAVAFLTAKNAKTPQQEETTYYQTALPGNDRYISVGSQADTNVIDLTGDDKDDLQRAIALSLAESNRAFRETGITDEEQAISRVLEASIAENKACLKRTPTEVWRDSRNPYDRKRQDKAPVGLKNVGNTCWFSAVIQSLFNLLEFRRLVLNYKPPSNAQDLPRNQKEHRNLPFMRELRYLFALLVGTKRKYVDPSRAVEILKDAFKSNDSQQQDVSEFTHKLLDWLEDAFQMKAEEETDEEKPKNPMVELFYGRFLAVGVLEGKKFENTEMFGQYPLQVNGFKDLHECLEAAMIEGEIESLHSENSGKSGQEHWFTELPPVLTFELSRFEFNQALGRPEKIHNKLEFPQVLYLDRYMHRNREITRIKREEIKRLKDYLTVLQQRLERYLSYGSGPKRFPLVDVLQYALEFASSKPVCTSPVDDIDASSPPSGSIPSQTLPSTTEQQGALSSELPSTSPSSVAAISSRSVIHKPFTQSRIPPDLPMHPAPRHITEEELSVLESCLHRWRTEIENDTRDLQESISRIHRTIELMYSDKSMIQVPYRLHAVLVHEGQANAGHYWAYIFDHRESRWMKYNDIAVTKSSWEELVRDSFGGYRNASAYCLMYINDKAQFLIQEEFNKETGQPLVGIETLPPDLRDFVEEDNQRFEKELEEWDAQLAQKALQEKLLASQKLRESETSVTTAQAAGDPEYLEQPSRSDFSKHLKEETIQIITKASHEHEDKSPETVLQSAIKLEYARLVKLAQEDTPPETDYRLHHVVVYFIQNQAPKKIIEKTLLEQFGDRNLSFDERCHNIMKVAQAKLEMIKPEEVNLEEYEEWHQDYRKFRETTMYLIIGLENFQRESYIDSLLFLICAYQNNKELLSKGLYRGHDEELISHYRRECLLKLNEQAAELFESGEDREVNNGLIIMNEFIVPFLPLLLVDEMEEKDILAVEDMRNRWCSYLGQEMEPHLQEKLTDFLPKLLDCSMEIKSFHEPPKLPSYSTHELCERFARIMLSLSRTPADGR
Outline: as §1

USP28 = target: T3, USP28 (UniProt Q96RU2)
T3 sequence (whole entry): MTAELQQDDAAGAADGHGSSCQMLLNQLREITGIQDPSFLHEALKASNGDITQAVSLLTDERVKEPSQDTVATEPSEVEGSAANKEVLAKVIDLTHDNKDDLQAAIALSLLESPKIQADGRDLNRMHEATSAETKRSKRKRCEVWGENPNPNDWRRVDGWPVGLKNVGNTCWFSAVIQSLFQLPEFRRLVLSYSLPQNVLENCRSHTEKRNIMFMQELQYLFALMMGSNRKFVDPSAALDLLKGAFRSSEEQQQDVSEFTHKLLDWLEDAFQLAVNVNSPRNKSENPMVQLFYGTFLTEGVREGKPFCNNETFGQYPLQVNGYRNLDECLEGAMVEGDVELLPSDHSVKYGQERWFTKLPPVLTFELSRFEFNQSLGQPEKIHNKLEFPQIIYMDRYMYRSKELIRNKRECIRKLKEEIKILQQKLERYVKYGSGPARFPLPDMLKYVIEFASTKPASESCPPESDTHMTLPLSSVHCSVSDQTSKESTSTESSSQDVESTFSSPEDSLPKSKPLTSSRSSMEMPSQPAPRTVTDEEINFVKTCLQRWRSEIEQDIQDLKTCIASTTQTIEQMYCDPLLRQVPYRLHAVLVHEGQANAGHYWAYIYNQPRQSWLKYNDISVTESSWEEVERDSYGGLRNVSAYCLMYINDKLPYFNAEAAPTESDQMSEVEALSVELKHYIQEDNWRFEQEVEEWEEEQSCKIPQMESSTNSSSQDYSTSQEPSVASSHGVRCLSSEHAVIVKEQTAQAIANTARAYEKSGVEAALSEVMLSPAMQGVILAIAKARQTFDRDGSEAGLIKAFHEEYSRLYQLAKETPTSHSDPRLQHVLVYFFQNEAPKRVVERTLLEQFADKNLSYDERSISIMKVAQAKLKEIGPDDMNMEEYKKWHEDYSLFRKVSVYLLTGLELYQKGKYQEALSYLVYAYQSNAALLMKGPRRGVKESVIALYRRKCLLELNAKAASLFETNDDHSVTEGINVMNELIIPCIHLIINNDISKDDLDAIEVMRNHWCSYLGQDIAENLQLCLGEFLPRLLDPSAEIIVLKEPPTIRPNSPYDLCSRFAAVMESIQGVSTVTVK
Outline: as §1

Measured: log2 ratio of Biotin-Ahx-Ub-VS probe labelling

Chain of USP24 (Q9UPU5 whole entry): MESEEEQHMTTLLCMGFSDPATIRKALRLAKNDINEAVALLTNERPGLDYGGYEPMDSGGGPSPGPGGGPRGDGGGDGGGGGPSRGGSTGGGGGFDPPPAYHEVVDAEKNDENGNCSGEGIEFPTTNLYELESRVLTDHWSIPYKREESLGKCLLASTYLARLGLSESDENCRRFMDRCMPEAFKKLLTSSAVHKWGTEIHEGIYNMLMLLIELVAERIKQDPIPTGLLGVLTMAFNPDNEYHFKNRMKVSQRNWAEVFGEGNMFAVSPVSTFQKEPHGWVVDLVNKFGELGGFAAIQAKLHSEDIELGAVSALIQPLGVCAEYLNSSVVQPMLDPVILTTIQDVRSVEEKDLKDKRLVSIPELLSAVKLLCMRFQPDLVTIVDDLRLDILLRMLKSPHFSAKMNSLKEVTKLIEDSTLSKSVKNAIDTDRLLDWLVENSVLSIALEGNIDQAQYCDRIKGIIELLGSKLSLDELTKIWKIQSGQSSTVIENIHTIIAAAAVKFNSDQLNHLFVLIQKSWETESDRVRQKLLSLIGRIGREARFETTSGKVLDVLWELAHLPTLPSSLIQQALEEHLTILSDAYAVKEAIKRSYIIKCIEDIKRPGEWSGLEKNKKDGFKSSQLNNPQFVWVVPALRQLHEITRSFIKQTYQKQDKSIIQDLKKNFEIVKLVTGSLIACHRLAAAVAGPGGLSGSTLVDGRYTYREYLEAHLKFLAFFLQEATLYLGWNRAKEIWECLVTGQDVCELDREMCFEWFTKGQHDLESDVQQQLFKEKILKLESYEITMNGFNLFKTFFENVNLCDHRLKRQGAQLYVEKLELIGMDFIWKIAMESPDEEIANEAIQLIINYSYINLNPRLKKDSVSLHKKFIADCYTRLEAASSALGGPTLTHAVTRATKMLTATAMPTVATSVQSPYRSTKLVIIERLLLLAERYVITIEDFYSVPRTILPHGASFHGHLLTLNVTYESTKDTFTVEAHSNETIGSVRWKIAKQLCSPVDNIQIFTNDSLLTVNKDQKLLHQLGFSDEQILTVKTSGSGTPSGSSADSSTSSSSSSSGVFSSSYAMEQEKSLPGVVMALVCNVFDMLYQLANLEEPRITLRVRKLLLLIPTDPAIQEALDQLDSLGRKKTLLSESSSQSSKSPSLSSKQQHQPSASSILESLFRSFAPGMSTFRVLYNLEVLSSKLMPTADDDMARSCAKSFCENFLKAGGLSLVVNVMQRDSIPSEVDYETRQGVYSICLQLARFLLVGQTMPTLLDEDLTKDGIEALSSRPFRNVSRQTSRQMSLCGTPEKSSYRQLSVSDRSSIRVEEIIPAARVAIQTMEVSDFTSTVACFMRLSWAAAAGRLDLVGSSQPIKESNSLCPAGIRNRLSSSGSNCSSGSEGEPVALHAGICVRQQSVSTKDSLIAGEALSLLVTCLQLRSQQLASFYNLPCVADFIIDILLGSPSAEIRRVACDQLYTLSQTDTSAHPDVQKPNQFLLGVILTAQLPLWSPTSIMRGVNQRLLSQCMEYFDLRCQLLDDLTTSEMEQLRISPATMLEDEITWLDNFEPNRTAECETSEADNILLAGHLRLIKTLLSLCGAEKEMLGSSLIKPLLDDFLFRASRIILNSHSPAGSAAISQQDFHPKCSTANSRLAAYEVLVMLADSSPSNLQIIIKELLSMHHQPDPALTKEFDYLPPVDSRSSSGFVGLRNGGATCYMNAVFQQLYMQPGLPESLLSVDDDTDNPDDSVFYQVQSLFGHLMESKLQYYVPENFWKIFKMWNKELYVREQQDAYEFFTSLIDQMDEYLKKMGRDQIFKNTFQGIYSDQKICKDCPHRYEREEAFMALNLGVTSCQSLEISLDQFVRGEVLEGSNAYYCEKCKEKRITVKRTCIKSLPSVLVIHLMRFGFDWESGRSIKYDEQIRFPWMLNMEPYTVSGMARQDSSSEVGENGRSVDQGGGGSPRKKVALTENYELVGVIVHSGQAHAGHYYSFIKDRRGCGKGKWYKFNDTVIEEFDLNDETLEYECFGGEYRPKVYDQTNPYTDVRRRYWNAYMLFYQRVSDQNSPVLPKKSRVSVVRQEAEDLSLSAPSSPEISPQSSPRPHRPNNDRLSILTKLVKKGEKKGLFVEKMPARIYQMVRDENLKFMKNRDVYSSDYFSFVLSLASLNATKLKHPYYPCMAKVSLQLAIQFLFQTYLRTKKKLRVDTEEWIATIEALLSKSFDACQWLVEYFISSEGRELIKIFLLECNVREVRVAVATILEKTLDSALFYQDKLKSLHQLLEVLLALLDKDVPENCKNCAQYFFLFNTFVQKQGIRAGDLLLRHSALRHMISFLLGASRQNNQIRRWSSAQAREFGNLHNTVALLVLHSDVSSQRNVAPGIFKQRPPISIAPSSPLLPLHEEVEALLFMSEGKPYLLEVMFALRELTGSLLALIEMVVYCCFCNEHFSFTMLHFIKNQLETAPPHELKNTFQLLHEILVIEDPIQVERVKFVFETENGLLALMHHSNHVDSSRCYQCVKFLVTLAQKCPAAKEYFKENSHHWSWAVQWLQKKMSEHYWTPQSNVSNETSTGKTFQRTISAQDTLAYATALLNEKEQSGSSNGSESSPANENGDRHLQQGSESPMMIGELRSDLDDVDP

Cl.Cn1nc2c(c1CNC(=O)CCl)CCCC2
inactive: USP19 0.00104 | USP24 -0.0442 | USP25 -0.147 | USP28 -0.325
